{
  "source": "paper PMC7862700",
  "about": "“An all-to-all approach to the identification of sequence-specific readers for epigenetic DNA modifications on cytosine”",
  "assay_in_all_cases": "DAPPL (digital affinity profiling via proximity ligation, sequencing); 10 mM Tris-HCl pH 7.5, 50 mM NaCl, 1 mM DTT, 4% glycerol, room temperature, 30 min; GST-TFs on glutathione beads, 16-mer random dsDNA library, 0.1% formaldehyde crosslink after washing; high values mean tight binding",
  "details_in_all_cases": "protein: recombinant; tags: N-terminal GST; dsDNA, one strand shown",
  "key": {"FLI1": {"biological_target": "T1, FLI1 (Homo sapiens, UniProt Q01543 1-452)", "T1 sequence": "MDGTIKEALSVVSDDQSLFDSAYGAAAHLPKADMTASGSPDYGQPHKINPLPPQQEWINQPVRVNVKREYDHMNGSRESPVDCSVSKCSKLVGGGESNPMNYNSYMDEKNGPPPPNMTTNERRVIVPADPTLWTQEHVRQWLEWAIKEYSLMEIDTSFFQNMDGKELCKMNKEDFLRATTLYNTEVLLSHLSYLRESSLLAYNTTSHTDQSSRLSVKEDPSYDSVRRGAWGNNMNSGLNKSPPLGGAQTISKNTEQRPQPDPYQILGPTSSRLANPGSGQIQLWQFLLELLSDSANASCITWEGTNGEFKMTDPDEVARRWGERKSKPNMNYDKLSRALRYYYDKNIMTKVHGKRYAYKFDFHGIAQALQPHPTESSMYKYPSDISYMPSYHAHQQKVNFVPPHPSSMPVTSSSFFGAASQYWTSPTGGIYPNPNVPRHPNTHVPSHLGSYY", "in_short": "(§1)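 GST fusions of human transcription factors were expressed in yeast and captured with glutathione beads. Once given DNA barcodes and pooled alongside a tag-only sample, they were incubated for 30 min at room temperature with 200 nmole of a random double-stranded 16-mer DNA library in Tris/NaCl/DTT/glycerol buffer, then washed, crosslinked (0.1% formaldehyde), proximity-ligated, PCR-amplified and sequenced on an Illumina NextSeq500. The binding signal of each hexamer is its read frequency for a factor divided by its frequency for the tag-only sample.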"}, "ELK1": {"biological_target": "T2, ELK1 (Homo sapiens, UniProt P19419 1-428)", "T2 sequence": "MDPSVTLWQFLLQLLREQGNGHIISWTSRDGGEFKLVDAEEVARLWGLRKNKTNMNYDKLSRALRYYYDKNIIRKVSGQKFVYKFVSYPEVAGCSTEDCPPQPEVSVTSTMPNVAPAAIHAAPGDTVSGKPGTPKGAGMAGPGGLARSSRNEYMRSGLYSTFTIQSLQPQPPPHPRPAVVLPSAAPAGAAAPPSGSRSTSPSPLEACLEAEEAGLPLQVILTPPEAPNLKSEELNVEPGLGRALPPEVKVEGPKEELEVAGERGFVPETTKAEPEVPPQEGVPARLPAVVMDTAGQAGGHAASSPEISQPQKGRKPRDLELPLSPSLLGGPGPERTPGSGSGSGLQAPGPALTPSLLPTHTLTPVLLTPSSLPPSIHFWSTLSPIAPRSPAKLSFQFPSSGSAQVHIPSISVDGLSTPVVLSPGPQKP", "in_short": "as §1"}, "GABPA": {"biological_target": "T3, GABPA (Homo sapiens, UniProt Q06546 1-454)", "T3 sequence": "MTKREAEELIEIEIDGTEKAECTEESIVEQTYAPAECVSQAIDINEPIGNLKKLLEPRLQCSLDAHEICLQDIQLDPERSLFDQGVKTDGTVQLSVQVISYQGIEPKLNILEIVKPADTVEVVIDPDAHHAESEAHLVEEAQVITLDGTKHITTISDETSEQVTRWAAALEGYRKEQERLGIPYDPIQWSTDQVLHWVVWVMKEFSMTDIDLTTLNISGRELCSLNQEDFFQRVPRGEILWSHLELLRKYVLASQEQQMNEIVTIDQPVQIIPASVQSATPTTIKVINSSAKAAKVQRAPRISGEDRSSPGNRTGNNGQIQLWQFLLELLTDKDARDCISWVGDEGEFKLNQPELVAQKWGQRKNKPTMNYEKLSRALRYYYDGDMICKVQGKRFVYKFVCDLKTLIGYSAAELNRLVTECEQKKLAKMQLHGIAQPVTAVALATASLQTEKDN", "in_short": "as §1"}, "ERG": {"biological_target": "T4, ERG (Homo sapiens, UniProt P11308 1-479)", "T4 sequence": "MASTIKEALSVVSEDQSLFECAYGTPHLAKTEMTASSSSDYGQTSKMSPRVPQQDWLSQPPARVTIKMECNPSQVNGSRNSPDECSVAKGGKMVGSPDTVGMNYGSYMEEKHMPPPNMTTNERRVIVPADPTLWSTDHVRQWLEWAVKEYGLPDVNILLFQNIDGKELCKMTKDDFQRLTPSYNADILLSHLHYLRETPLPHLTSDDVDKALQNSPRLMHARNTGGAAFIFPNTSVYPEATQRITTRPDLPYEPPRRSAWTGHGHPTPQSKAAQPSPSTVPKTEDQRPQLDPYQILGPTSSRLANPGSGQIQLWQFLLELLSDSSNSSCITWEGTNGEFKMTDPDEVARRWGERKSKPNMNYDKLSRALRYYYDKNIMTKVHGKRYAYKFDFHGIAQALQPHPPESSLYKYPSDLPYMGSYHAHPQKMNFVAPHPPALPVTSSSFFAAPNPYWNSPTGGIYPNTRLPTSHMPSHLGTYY", "in_short": "as §1"}, "ELF1": {"biological_target": "ELF1 (Homo sapiens, UniProt P32519 1-619)", "sequence (P32519 whole entry)": "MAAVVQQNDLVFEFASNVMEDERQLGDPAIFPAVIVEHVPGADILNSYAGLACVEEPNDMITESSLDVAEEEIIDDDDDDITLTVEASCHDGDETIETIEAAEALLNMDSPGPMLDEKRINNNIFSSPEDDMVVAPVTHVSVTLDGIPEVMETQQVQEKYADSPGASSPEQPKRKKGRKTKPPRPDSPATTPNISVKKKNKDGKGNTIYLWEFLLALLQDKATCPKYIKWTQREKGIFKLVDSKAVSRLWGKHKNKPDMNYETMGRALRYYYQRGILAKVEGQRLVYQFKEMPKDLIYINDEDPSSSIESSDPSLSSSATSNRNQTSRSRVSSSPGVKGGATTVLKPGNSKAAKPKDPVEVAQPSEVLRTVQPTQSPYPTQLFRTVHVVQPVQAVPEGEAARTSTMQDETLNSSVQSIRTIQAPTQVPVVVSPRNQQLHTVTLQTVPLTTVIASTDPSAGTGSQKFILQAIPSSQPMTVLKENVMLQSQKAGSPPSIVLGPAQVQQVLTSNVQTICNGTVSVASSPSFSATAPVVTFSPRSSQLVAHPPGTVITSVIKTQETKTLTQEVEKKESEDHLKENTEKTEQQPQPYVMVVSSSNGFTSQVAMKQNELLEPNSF", "in_short": "as §1"}, "EHF": {"biological_target": "T5, EHF (Homo sapiens, UniProt Q9NZC4 1-300)", "T5 sequence": "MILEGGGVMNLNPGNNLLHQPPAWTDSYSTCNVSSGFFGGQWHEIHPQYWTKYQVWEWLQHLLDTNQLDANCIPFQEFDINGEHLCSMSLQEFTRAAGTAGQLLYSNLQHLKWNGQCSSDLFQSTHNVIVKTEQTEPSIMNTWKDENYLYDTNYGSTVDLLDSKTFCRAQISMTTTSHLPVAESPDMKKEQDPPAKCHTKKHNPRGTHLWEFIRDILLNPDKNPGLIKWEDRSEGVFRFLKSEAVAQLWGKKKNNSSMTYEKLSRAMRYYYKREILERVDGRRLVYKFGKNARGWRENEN", "in_short": "as §1"}, "SPI1": {"biological_target": "SPI1 (Homo sapiens, UniProt P17947 1-270)", "in_short": "as §1"}, "SPIB": {"biological_target": "SPIB (Homo sapiens, UniProt Q01892 1-262)", "sequence (Q01892 whole entry)": "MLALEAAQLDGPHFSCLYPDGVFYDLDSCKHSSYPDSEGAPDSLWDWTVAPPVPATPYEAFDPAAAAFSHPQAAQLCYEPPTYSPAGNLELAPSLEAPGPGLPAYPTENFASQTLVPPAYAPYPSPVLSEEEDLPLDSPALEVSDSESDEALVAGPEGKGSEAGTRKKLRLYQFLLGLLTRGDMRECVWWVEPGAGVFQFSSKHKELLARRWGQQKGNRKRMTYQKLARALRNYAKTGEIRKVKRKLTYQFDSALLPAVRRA", "in_short": "as §1"}, "ELK3": {"biological_target": "T6, ELK3 (Homo sapiens, UniProt P41970 1-407)", "T6 sequence": "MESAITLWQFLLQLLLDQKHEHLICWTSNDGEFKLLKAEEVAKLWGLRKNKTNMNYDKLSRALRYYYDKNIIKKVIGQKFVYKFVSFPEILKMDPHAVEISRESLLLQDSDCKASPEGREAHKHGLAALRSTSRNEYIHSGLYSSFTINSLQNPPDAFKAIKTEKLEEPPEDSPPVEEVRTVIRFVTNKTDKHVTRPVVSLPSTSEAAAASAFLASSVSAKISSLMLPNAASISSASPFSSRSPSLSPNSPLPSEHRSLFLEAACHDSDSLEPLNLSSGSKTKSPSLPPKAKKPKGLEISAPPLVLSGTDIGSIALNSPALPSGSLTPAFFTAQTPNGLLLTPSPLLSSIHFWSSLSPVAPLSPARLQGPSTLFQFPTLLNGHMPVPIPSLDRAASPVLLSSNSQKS", "in_short": "as §1"}},
  "data": [
    {"sequence": "TCTCAT", "values": [
      {"measurement": "binding signal", "setting": "FLI1", "value": "1.3 fold enrichment (6-mer frequency, TF over GST control)"},
      {"measurement": "binding signal", "setting": "ELK1", "value": "1.36 fold enrichment (6-mer frequency, TF over GST control)"},
      {"measurement": "binding signal", "setting": "GABPA", "value": "1.34 fold enrichment (6-mer frequency, TF over GST control)"},
      {"measurement": "binding signal", "setting": "ERG", "value": "1.2 fold enrichment (6-mer frequency, TF over GST control)"},
      {"measurement": "binding signal", "setting": "ELF1", "value": "1.36 fold enrichment (6-mer frequency, TF over GST control)"},
      {"measurement": "binding signal", "setting": "EHF", "value": "1.31 fold enrichment (6-mer frequency, TF over GST control)"},
      {"measurement": "binding signal", "setting": "SPI1", "value": "1.37 fold enrichment (6-mer frequency, TF over GST control)"},
      {"measurement": "binding signal", "setting": "SPIB", "value": "1.33 fold enrichment (6-mer frequency, TF over GST control)"},
      {"measurement": "binding signal", "setting": "ELK3", "value": "1.29 fold enrichment (6-mer frequency, TF over GST control)"}
    ]}
  ]
}
